Experimental findings from publication PMC4336329 (PLoS ONE, 2015) are described below.

Each structure is given as a SMILES string. In all, about 310,000 compounds went through this assay and about 14,000 (4.5%) showed an effect of 50% or more. The effect is printed as a negative number. For the sample, strong results were picked, then their nearest neighbours and some compounds at random.
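Further: peak tail current of the secondary pulse compared with the same well before compound.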

The target of this test is human ether-à-go-go-related gene (hERG) potassium channel (human, UniProt Q12809). As to the kind of experiment: primary screen, population patch clamp on CHO cells stably expressing hERG; higher = less effect of the substance.
Chain of human ether-à-go-go-related gene (hERG) potassium channel (Q12809 whole entry, looked up): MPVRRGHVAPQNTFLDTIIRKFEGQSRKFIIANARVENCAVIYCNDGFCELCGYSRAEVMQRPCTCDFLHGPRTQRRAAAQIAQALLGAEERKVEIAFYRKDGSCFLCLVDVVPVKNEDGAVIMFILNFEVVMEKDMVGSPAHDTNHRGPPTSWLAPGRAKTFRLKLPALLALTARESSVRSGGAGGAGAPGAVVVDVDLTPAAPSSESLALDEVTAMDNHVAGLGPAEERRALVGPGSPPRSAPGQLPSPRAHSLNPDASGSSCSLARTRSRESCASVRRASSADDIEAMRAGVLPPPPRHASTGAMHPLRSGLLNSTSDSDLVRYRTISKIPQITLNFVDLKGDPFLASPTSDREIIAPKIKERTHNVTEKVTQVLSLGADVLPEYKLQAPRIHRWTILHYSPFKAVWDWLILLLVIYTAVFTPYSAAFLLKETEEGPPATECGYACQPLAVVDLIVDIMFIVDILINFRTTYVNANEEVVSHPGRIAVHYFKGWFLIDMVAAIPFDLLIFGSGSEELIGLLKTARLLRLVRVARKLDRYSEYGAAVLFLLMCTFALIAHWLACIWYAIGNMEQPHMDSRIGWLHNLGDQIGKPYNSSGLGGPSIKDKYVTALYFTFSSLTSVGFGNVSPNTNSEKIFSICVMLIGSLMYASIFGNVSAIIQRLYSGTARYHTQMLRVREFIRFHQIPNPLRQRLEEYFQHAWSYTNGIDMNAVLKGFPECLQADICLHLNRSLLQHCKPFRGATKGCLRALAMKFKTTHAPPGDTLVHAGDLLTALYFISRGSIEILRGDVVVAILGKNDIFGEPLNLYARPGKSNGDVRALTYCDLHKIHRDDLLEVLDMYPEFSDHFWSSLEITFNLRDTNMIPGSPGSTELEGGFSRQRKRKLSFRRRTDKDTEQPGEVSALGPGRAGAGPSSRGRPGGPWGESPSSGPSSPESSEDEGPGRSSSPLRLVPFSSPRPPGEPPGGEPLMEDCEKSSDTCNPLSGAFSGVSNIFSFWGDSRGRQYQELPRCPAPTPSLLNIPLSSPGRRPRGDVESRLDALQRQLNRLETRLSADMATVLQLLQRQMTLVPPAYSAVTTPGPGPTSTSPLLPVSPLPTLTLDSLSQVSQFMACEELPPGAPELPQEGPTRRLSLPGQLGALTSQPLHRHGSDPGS
As for `C[C@]12CC[C@@H]3c4ccc(O)cc4[C@@H](O)C[C@H]3[C@@H]1CC[C@@H]2O`, the “hERG current change (%, negative = inhibition) at 10uM” value is 10.4%.

As to `Cc1cc(N)n(-c2nc(-c3cccnc3)nc3ccccc23)n1`, the “hERG current change (%, negative = inhibition) at 10uM” value is -27.4%.

Take `CSCCC(NS(=O)(=O)c1ccc(C)cc1)C(=O)N1CCCC1` (stereo not drawn): the “hERG current change (%, negative = inhibition) at 10uM” value came to 2%.

For `CC1(C)CC(C)(c2ccc(O)cc2O)N(c2cccc(Cl)c2)C(=S)N1` (stereo not drawn), the “hERG current change (%, negative = inhibition) at 10uM” value came out at 2.04%.

Turning to `COc1cccc(C(c2nnnn2Cc2ccccc2)N2CCN(C3CCCC3)CC2)c1OC.Cl` (stereo not drawn), the “hERG current change (%, negative = inhibition) at 10uM” value was -32%.

As to `O=S(=O)(/N=C(/NS(=O)(=O)c1ccccc1)c1ccccc1)c1ccccc1`, the “hERG current change (%, negative = inhibition) at 10uM” value was 20%.

Consider `Cn1c(=O)cc(SCC(=O)NCCCN2CCN(c3ccc(F)cc3)CC2)c2ccccc21`, for which the “hERG current change (%, negative = inhibition) at 10uM” value is reported as -69.2%.

For the compound `CC(=O)CCC(=O)N1CCC(n2nccc2NC(=O)c2ccccc2C)CC1`, the “hERG current change (%, negative = inhibition) at 10uM” value is recorded as 9.06%.

On to `COc1cccc(C(=O)Nc2ccccc2F)c1`, for which the “hERG current change (%, negative = inhibition) at 10uM” value was 8.37%.

With `CCOC(=O)Cc1nc2cc(Cl)ccc2o1`, the “hERG current change (%, negative = inhibition) at 10uM” value is 10.7%.

Consider `COc1ccc(CN(C)C(=O)c2ccc(NS(=O)(=O)c3ccc(F)cc3)cc2)c(OC)c1`, for which the “hERG current change (%, negative = inhibition) at 10uM” value is 3.52%.

For `O=C(C1=C[C@H](C2CC2)C[C@H](OCc2ccc(CO)cc2)O1)N1CCN(Cc2ccccc2)CC1`, the “hERG current change (%, negative = inhibition) at 10uM” value was -62.7%.

Consider `COc1ccccc1C(=O)NC(CCSC)C(=O)NNC(=O)C(C)Oc1ccccc1F` (stereo not drawn), for which the “hERG current change (%, negative = inhibition) at 10uM” value is reported as 0.592%.

With `O=S(=O)(Nc1ccc(-c2ccc3nncn3n2)cc1)c1cccs1`, the “hERG current change (%, negative = inhibition) at 10uM” value stood at 15.4%.

For the compound `CCOc1ccc(OCCSc2nc3ccccc3[nH]2)cc1`, the “hERG current change (%, negative = inhibition) at 10uM” value is -0.985%.

For `CN(C)CCCN=Cc1c(O)n(CCc2ccccc2)c(=O)[nH]c1=O`, the “hERG current change (%, negative = inhibition) at 10uM” value is -0.99%.

With `CCCCn1c(CNC(C)=O)nc2ccccc21`, the “hERG current change (%, negative = inhibition) at 10uM” value is 3.5%.

Take `Cc1ccc(-n2c(/C=C/c3ccc4c(c3)OCO4)nc3ccccc3c2=O)cc1`: the “hERG current change (%, negative = inhibition) at 10uM” value was -50.4%.

As to `O=C(O)C(=O)O.O=C(c1ccco1)N1CCN(S(=O)(=O)c2ccc([N+](=O)[O-])cc2)CC1`, the “hERG current change (%, negative = inhibition) at 10uM” value is listed as -39.8%.

Turning to `O=S(=O)(c1ccc(Br)s1)N1CCN(c2ccnc3cc(Cl)ccc23)CC1`, the “hERG current change (%, negative = inhibition) at 10uM” value is -14.8%.

Consider `Cn1nnnc1SCc1cc(=O)[nH]c2ccccc12`, for which the “hERG current change (%, negative = inhibition) at 10uM” value is 2.31%.

For the compound `O=C(OCCN(CCOC(=O)c1ccncc1)S(=O)(=O)c1cccs1)c1ccncc1`, the “hERG current change (%, negative = inhibition) at 10uM” value is recorded as -77.3%.

For the compound `CC(=O)NC1(c2cccc(F)c2)CCN(CC(=O)NC(C)C)CC1`, the “hERG current change (%, negative = inhibition) at 10uM” value is recorded as 9.55%.

On to `C=CCN1C(=O)NC(=O)/C(=C/c2cc3c4c(c2)CCCN4CCC3)C1=O`, for which the “hERG current change (%, negative = inhibition) at 10uM” value is given as -10.2%.

Turning to `CCO[C@@H]1OC(C(=O)NCc2nc3ccccc3[nH]2)=C[C@H](c2cn(C(C)=O)c3ccccc23)[C@H]1CCCO`, the “hERG current change (%, negative = inhibition) at 10uM” value is on record as -67.2%.

`O=C(Nc1cc(S(=O)(=O)N2CCOCC2)ccc1N1CCCC1)c1ccc(F)cc1`: the “hERG current change (%, negative = inhibition) at 10uM” value is recorded as -82.3%.

As for `Cc1cc(C)cc(N/C(N)=N/c2nc(C)cc(C)n2)c1`, the “hERG current change (%, negative = inhibition) at 10uM” value was -50%.

Consider `COc1ccccc1NC(=O)CN1CC(=O)Nc2ccccc21`, for which the “hERG current change (%, negative = inhibition) at 10uM” value is recorded as 20.5%.

In the case of `CC1CCC/C=C/C2CC(O)CC2C(O)/C=C/C(=O)O1` (stereo not drawn), the “hERG current change (%, negative = inhibition) at 10uM” value is recorded as -2.12%.

Take `Cc1c(Cl)cccc1NC(=O)CCN1CCCCCC1`: the “hERG current change (%, negative = inhibition) at 10uM” value is listed as -3.92%.

Consider `CSc1ncc(/C=C2/C(=O)NC(=O)N(C)C2=O)cn1`, for which the “hERG current change (%, negative = inhibition) at 10uM” value is 18.8%.

On to `C=CCn1c(NCc2ccco2)nc2ccccc21`, for which the “hERG current change (%, negative = inhibition) at 10uM” value was -8.07%.

Take `COc1ccc(N2C(=S)NC(C)(C)CC2(C)c2ccc(OC(C)=O)cc2OC(C)=O)cc1` (stereo not drawn): the “hERG current change (%, negative = inhibition) at 10uM” value is 6.26%.

Take `CC(C)[C@H](Nc1ccc(C(F)(F)F)cc1[N+](=O)[O-])C(=O)O.[Cl-]`: the “hERG current change (%, negative = inhibition) at 10uM” value is 20%.

Regarding `O=C(Cc1cccs1)N1CCCC(c2nc3c(nnn3Cc3cccc(Cl)c3)c(=O)[nH]2)C1` (stereo not drawn), the “hERG current change (%, negative = inhibition) at 10uM” value is -55.6%.

On to `CC(NC(=O)COC(=O)/C=C/c1cccc(C(F)(F)F)c1)c1ccccc1` (stereo not drawn), for which the “hERG current change (%, negative = inhibition) at 10uM” value is on record as 15.2%.

Regarding `O=C(CON=C1c2ccccc2-c2ccccc21)NC12CC3CC(CC(C3)C1)C2`, the “hERG current change (%, negative = inhibition) at 10uM” value was -7.23%.

Consider `O=C(CN1C(=O)C2CC=CCC2C1=O)Nc1ccc(OC(F)(F)F)cc1` (stereo not drawn), for which the “hERG current change (%, negative = inhibition) at 10uM” value was -14.2%.

As for `O=c1c2ccccc2nc2c3ccccc3c(NCCO)nn12`, the “hERG current change (%, negative = inhibition) at 10uM” value was found to be -7.34%.

Take `Cc1ccccc1NC(=O)Nc1ccc2c(c1)CCC2`: the “hERG current change (%, negative = inhibition) at 10uM” value is listed as 24.4%.

With `COc1ccc(-c2nc3c(n2O)CCc2c-3no[n+]2[O-])cc1`, the “hERG current change (%, negative = inhibition) at 10uM” value was 10.6%.

For `O=C1CC(c2ccco2)CC(O)=C1C=NCCO` (stereo not drawn), the “hERG current change (%, negative = inhibition) at 10uM” value is reported as 7.61%.
